According to PubChem BioAssay AID2073 (Sanford-Burnham Center for Chemical Genomics, 2009):
In all, about 290,000 compounds went through this assay and about 570 (0.2%) were called active. Roughly 1% stayed inconclusive and do not appear here. Cut-off read from the data, not from the text of the source: active = inhibition mostly above about 51% (no sharp cut-off); inconclusive = no clear call, values can overlap the other calls; inactive = mostly below about 53%. Shown is part of a subset that was picked to be rich in actives.

Target: Voltage-dependent N-type calcium channel subunit alpha-1B (Homo sapiens) (UniProt Q00975)
Assay: inhibitors of Mint1-CaV2.2 protein interaction, biochemical, HTRF (AID 2073)
Conditions: at 20 µM, stronger effect = higher value
[1] = measured here: average of repeat tests

Sequence of Voltage-dependent N-type calcium channel subunit alpha-1B (Homo sapiens) (Q00975 whole entry, looked up): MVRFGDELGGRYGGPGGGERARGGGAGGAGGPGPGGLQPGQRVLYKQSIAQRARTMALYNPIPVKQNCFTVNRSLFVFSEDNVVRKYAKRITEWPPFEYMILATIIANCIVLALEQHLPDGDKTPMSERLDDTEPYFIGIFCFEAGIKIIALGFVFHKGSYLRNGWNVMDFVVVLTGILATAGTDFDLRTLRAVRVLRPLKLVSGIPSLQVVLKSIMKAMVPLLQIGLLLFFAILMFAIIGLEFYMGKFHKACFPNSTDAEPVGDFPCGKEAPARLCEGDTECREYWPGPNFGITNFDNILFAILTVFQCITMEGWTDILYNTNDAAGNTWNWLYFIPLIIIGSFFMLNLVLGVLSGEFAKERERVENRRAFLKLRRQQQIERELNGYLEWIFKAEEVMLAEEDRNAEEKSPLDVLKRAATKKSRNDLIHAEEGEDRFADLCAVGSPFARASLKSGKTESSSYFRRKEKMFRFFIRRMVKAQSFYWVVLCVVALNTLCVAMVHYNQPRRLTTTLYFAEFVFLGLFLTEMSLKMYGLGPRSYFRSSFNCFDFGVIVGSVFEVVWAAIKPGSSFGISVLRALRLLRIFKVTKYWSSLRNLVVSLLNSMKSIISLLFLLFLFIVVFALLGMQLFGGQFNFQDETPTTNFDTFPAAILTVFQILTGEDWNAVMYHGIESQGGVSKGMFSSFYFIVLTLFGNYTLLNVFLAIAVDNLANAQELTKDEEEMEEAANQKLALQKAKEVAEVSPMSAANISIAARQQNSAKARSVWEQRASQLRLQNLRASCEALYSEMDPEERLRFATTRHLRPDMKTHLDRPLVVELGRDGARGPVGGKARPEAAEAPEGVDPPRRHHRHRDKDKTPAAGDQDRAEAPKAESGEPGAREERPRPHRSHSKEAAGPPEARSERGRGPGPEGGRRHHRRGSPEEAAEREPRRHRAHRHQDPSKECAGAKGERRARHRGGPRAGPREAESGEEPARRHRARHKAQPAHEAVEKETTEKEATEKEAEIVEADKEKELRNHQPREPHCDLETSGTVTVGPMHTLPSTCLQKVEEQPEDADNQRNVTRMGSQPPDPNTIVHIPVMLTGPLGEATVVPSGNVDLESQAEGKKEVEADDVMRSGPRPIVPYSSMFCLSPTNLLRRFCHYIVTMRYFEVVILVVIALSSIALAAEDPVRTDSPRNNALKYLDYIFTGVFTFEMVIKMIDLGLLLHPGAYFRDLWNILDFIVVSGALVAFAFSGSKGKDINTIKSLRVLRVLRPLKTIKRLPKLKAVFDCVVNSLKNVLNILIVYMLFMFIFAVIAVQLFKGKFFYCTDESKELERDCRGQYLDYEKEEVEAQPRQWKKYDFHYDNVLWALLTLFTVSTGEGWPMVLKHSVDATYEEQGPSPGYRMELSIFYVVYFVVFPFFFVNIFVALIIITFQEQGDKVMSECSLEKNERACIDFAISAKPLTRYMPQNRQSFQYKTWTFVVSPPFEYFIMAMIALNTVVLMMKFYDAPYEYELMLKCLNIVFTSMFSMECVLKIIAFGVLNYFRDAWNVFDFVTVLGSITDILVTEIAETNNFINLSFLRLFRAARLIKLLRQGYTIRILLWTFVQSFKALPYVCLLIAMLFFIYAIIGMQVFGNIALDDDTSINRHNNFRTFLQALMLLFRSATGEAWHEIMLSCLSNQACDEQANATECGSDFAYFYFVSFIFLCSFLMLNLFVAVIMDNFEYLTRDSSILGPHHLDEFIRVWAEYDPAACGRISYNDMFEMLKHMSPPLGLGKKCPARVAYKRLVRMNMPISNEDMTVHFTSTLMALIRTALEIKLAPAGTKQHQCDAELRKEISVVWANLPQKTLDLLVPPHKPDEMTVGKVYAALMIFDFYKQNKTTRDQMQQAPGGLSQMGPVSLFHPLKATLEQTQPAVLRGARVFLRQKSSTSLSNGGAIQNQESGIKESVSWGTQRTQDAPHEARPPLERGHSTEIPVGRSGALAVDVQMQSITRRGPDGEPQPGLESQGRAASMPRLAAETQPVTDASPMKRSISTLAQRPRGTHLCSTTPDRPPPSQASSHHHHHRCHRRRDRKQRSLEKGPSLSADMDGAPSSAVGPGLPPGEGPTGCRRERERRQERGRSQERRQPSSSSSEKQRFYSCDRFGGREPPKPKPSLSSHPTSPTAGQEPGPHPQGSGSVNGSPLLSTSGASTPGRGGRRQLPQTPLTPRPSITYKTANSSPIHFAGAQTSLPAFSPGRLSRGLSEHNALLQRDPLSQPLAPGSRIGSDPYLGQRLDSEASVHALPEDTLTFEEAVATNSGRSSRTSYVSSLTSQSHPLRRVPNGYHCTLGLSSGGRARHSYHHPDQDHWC

SMILES	inhibition	inhibition [1] [%]
Cc1ccc(N=Cc2nc(-c3ccc(C)cc3)oc2O)cc1	17.5% (inactive)	–
CCOC(=O)c1cnn(-c2cc(C)cc(C)c2)c1N	3.5% (inactive)	–
CCOC(=O)c1sc2nc3c(SCC(=O)O)cc(C(=O)c4cc(F)ccc4O)cn3c(=O)c2c1C	18.6% (inactive)	–
Cc1ccc(NC(=O)c2c3c(nc4ccccc24)CCC3)cc1S(=O)(=O)N(C)C	53.6% (inactive)	31.4
Cc1ccc(-n2c(=O)c3cc4c(=O)n(-c5ccc(C)c(C)c5)c(=O)c4c(C(=O)c4ccc(C(=O)O)cc4)c3c2=O)cc1C	85% (active)	–
COc1ccc(N2C(=O)N(Cc3ccc(C)cc3)c3ccccc3S2(=O)=O)cc1	5.3% (inactive)	–
Cc1cc(-c2csc(NC(=O)c3ccc(C#N)cc3)n2)c(C)n1Cc1ccccc1	31.3% (inactive)	–
CCCn1cnc2cc(NC(=O)c3ccco3)ccc21	10.4% (inactive)	–
Cc1cc(Cl)cc(Cl)c1OCC(=O)NCc1ccco1	-1.4% (inactive)	–
Nc1nc(-c2ccc([N+](=O)[O-])cc2)cs1	35.7% (inactive)	–
N#Cc1c(Nc2ccccc2)c(/C=N/NCCO)c[nH]c1=O	-20.2% (inactive)	–
O=C(O)c1ccc(-c2ccc(/C=c3/sc4nc5ccccc5n4c3=O)o2)cc1Cl	28.8% (inactive)	–
NC(=O)C1CCN(CC(=O)c2c[nH]c3ccc(F)cc23)CC1	1.6% (inactive)	–
Cc1cc(C(=O)COc2cccnc2[N+](=O)[O-])c(C)n1Cc1ccco1	78.9% (active)	–
COC(=O)C1=C(C(=O)OC)[C@@H]2N(C)c3ccc(OC)cc3[C@@]23C[C@@H](C(=O)OC)N(C(=O)c2ccc(Br)cc2)C3=N1	6.3% (inactive)	–
COc1cccc(N=c2oc3ccccc3cc2-c2nc3ccccc3[nH]2)c1	17.1% (inactive)	–
C/C(=N\NC(=O)c1ccccc1Cl)c1ccccn1	16.3% (inactive)	–
CCOC(=O)N1CCN(C(=O)CSc2nc3c(cnn3-c3ccc(C)cc3)c(=O)[nH]2)CC1	7.8% (inactive)	–
Nc1c(C(=O)NCC2CCCO2)sc2nc3c(c(-c4ccco4)c12)CC/C3=C\c1ccco1 (stereo not given)	86.1% (active)	–
CCOc1ccc(NC(=O)NC(=O)N(C)S(=O)(=O)c2ccc(C)cc2)cc1	8.1% (inactive)	–
O=c1c2c3n(c(=O)nc2[nH]n1-c1ccccc1)CCCCC3	1.1% (inactive)	–

SMILES	inhibition	inhibition [1] [%]
Cc1ccc(C(=S)NCS(=O)(=O)c2ccc(C)cc2)cc1	28% (inactive)	–
Cc1ccc(/C=C(\CCC(=O)O)c2nc3ccccc3s2)cc1[N+](=O)[O-]	7% (inactive)	–
CC(=O)Nc1ccc(OCCOc2ccc(/C=C3\C(=N)N4N=C(C)SC4=NC3=O)cc2)cc1	24.7% (inactive)	–
O=C(Nc1nc(-c2ccco2)c(-c2ccco2)s1)C1CC(=O)N(c2ccc3c(c2)OCCO3)C1 (stereo not given)	66.7% (active)	–
COc1cccc(OC)c1C(=O)Nc1cccnc1	-4.9% (inactive)	–
O=C(COC(=O)c1ccc(S(=O)(=O)Nc2ccccc2)cc1)NCc1ccco1	-1.1% (inactive)	–
CCOC(=O)c1c(N2C(=O)C=CC2=O)sc(C)c1C	65.5% (active)	–
O=C(Nc1ccc2oc(-c3ccccc3F)nc2c1)c1ncn[nH]1	2.6% (inactive)	–
Cn1nnc2cc(NC(=O)N3CCN(c4ccccn4)CC3)ccc21	-0.5% (inactive)	–
COC(=O)c1cc(O)c(O)c(O)c1	-68.3% (inactive)	–
COc1ccc(-c2ccc(C(=O)O)o2)c([N+](=O)[O-])c1	59.6% (active)	–
O=C(O)Cn1nnnc1-c1ccc(F)cc1	0% (inactive)	–
CCn1cc(C(=O)O)c(=O)c2cc(F)c(N/N=C/c3ccccc3[N+](=O)[O-])cc21	58.8% (active)	–
CN(C)S(=O)(=O)c1cccc(NC(=S)Nc2cccc3cnccc23)c1	51.6% (active)	–
Cc1cccc(COCC(Cc2ccccc2)N2CCN(C(=O)c3cccc(Cl)c3)CCC2=O)c1 (stereo not given)	1.7% (inactive)	–
COc1cccc(CNC(=O)CSc2nnc3c(n2)[nH]c2ccc(OC)cc23)c1	5.3% (inactive)	–
Cc1ccn2c(Nc3ccccc3)c(-c3ccccn3)nc2c1	21.1% (inactive)	–
COc1cc(/C=N/NC(=O)c2ccncc2)ccc1OC(C)=O	11.8% (inactive)	–
CCCCOC(=O)/C(=C/C=C/c1ccccc1)NC(=O)c1ccccc1	7.4% (inactive)	–
Cc1ccc(N=C2NC(=O)/C(=C\c3ccco3)S2)cc1	58.4% (inactive)	6.9
C#CCOCCOCCOCCNc1nc(N2CCN(C(=O)[C@H](Cc3cc4ccccc4[nH]3)n3cc([C@@H](N)Cc4ccc(O)cc4)nn3)CC2)nc(N2CCN(C(=O)[C@H](Cc3cc4ccccc4[nH]3)n3cc([C@@H](N)CC(C)C)nn3)CC2)n1	51.5% (active)	–

SMILES	inhibition	inhibition [1] [%]
COc1ccc(-c2cc(C(F)(F)F)c(C#N)c(SCC(=O)O)n2)cc1	22% (inactive)	–
Oc1c(Br)cc(C=Nc2ccc3nc(-c4ccccc4)[nH]c3c2)c(O)c1Br	83.1% (active)	–
COc1cc(C2Nc3cccc4cccc(c34)N2)ccc1OC(C)=O	74.4% (inactive)	-13.1
CC1=CCC2C(=O)N(c3ccc(C)cc3)C(=O)C2C1 (stereo not given)	6.6% (inactive)	–
Cn1c(/C=C/c2cccc([N+](=O)[O-])c2)nc2ccccc2c1=O	-20.2% (inactive)	–
Cc1ccc(-c2[nH]c(-c3ccc(C(=O)O)cc3)nc2-c2ccccc2)cc1	47.8% (inactive)	–
NC(=O)COC(=O)c1cc(-c2ccco2)nc2ccccc12	14.1% (inactive)	–
Oc1ccc(N=Nc2c(O)ccc3ccccc23)cc1	-2.8% (inactive)	–
CCc1cccc(CC)c1NC(=O)c1cccc(N)c1	2.5% (inactive)	–
CN1CCN(S(=O)(=O)c2ccc(Cl)cc2)CC1	5.7% (inactive)	–
COc1cc(/C=C/c2ccc3c(Br)cc(Br)c(O)c3n2)ccc1O	56.6% (active)	–
O=C1CC(c2ccco2)Cc2nc(Nc3nc(-c4ccccc4)c4ccccc4n3)ncc21 (stereo not given)	52.4% (active)	–
S=C(NCc1cccnc1)NCc1cccnc1	-3.7% (inactive)	–
CCOc1ccc(C(=O)NCC(=O)OCC(=O)c2ccc3c(c2)-c2ccccc2C3)cc1	18.8% (inactive)	–
O=C(O)c1cc(-c2ccco2)nc2ccccc12	-11.5% (inactive)	–
CNC(=S)/N=C(/Nc1ccccc1)c1ccccc1	59.9% (active)	–
Cc1ccc(NC(=O)Cn2sc3nc(C)cc(C)c3c2=O)c(Cl)c1	70.3% (active)	–
O=C(Nc1cccc(S(=O)(=O)NC2=NCCCCC2)c1)c1cc(-c2ccco2)nc2ccccc12	40.5% (inactive)	–
Cc1[nH]n(C(N)=S)c(=O)c1N=Nc1cccc([N+](=O)[O-])c1C	14.9% (inactive)	–
O=c1oc2ccccc2c2oc3cc(O)c(O)cc3c12	20% (inactive)	–
